35 molecules from PubChem BioAssay (Tox21) can be followed below.

Inconclusive results are not listed. A number with no mark means an inactive call. Unless noted, calls follow the shape of the dose curve; as a rule, active = well fitted cell-killing curve with a large enough effect in the repeat runs; inconclusive = weak or mixed curves, or effect the other way; inactive = no such curve, though single readings can be large or run the other way.
% is scaled to controls: 0 for no effect and ±100 for the full control effect.

The target in one test is Vitamin D3 receptor (Homo sapiens) (UniProt P11473). The test is described as follows: qHTS assay to identify small molecule agonists of the vitamin D receptor (VDR) signaling pathway (AID 743222; calls by dose curve). To be noted: HEK293T VDR-UAS-bla, beta-lactamase FRET ratio, 16 h; series mostly up to 63.5 µM; activation: at the top concentration. The method in brief: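 Agonist activity measured in VDR-bla reporter cells. Exposure 16 h, 37C, 5% CO2; detection by B/G FRET substrate, 2 h RT.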
Vitamin D3 receptor (Homo sapiens), sequence (P11473 whole entry, looked up): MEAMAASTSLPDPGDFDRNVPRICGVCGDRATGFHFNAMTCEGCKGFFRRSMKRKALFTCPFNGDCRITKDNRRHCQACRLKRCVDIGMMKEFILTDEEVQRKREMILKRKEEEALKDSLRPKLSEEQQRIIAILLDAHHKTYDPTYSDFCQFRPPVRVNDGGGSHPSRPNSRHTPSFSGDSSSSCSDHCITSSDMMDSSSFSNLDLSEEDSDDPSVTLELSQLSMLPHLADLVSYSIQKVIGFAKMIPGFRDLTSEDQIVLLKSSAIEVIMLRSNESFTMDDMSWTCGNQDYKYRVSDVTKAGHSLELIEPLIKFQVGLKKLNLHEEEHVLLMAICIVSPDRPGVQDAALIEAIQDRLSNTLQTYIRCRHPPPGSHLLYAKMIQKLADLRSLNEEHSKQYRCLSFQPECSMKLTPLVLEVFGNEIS
(In qHTS, concentration-response curves come from the screen itself.)
As for `N#Cc1ccc(N(CC(N)=O)CC(F)(F)F)cc1C(F)(F)F`, the “activation” value was 0.522%.

Regarding `c1ccc(Nc2ccc(Nc3ccccc3)cc2)cc1`, the “activation” value was -19%.

Turning to `CCN(CC)Cc1nccn1-c1ccc([N+](=O)[O-])cc1C(=O)c1ccccc1Cl`, the “activation” value is -3.31%.

With `O=C(N[C@@H]1N=C(c2ccccc2F)c2cccc3c2N(CC3)C1=O)c1cc2ccccc2[nH]1`, the “activation” value was 1.7%.

Consider `[C-]1=CC=CC1.[Cl][Zr+2][Cl].c1cc[cH-]c1`, for which the “activation” value was 7.52% [at 81.1 µM].

For the molecule `CCOP(=O)(Sc1ccccc1)Sc1ccccc1`, the “activation” value is -2.45%.

Take `O=S(=O)(O)F`: the “activation” value is -0.674% [at 81.1 µM].

As to `O=[N+]([O-])c1ccc(Cl)c(Cl)c1Cl`, the “activation” value was -8.07%.

As to `CSC(C)(C)/C=N/O`, the “activation” value is 2.24%.

`CCNS(=O)(=O)C(F)(F)C(F)(F)C(F)(F)C(F)(F)C(F)(F)C(F)(F)C(F)(F)C(F)(F)F`: the “activation” value is 2.03%.

In the case of `CNC(=O)O/N=C(\C)C(C)S(C)(=O)=O` (stereo unspecified), the “activation” value was 4.73% [at 765 µM].

`CC(Cl)CCl` (stereo unspecified): the “activation” value is 0.575%.

For the molecule `COC(=O)c1ccccc1S(=O)(=O)NC(=O)Nc1nc(C)nc(OC)n1`, the “activation” value is 0.776%.

Regarding `CCC(C)c1cccc(C(C)CC)c1O` (stereo unspecified), the “activation” value is 2.83%.

As for `CCN(CC)CCN1C(=O)CN=C(c2ccccc2F)c2cc(Cl)ccc21`, the “activation” value was -7.88%.

For the molecule `ClCBr`, the “activation” value is -3.35% [at 81.1 µM].

As for `CC(C)Br`, the “activation” value is 6.17%.

In the case of `O=c1c2ccccc2c(=O)c2c1cc(Cl)c1[nH]c3c([nH]c12)c(Cl)cc1c(=O)c2ccccc2c(=O)c13`, the “activation” value is -0.0455%.

As for `CC(C)C(Br)C(=O)NC(N)=O` (stereo unspecified), the “activation” value was 8.41%.

Regarding `CC[C@]1(O)CC[C@H]2[C@@H]3CCC4=CCCC[C@@H]4[C@H]3CC[C@@]21C`, the “activation” value is -6.88%.

With `CCC1(CC)C(=O)N=C(O)NC1=O`, the “activation” value was 0.862%.

Regarding `CC(C)N(C(=O)SC/C(Cl)=C/Cl)C(C)C`, the “activation” value is -0.0327% [at 81.1 µM].

For the next test the target is unchanged. The test is described as follows: qHTS assay to identify small molecule antagonists of the vitamin D receptor (VDR) signaling pathway (AID 743223; active = well fitted inhibition curve with a large enough effect in the signal ratio in the repeat runs, not every such curve was filed as active; the % refers to the signal ratio). To be noted: VDR-UAS-bla HEK293T, beta-lactamase FRET ratio, 16 h; series mostly up to 61 µM; activity change, negative = inhibition: at the top concentration. The method in brief:
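Antagonist mode: compound added to VDR-bla cells alongside agonist 1alpha,25-dihydroxyvitamin D3 (3 nM final), incubation 16 h at 37C. Read-out is LiveBLAzer FRET fluorescence, 2 h at room temperature.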
On to `N#Cc1ccc(N(CC(N)=O)CC(F)(F)F)cc1C(F)(F)F`, for which the “activity change, negative = inhibition” value is -7.28%.

Take `c1ccc(Nc2ccc(Nc3ccccc3)cc2)cc1`: the “activity change, negative = inhibition” value is -22.2%.

With `CCN(CC)Cc1nccn1-c1ccc([N+](=O)[O-])cc1C(=O)c1ccccc1Cl`, the “activity change, negative = inhibition” value is 14.9%.

As for `O=C(N[C@@H]1N=C(c2ccccc2F)c2cccc3c2N(CC3)C1=O)c1cc2ccccc2[nH]1`, the “activity change, negative = inhibition” value was -3.14%.

Take `CCOP(=O)(Sc1ccccc1)Sc1ccccc1`: the “activity change, negative = inhibition” value is -2.83%.

As to `O=S(=O)(O)F`, the “activity change, negative = inhibition” value is 5.84% [at 78.8 µM].

`CSC(C)(C)/C=N/O`: the “activity change, negative = inhibition” value was -13.8%.

Take `CCNS(=O)(=O)C(F)(F)C(F)(F)C(F)(F)C(F)(F)C(F)(F)C(F)(F)C(F)(F)C(F)(F)F`: the “activity change, negative = inhibition” value was -0.0028%.

Regarding `CNC(=O)O/N=C(\C)C(C)S(C)(=O)=O` (stereo unspecified), the “activity change, negative = inhibition” value was -20.4% [at 765 µM].

Turning to `CC(Cl)CCl` (stereo unspecified), the “activity change, negative = inhibition” value was -4.7%.

As for `Cc1ccc(C)c2ccccc12`, the “activity change, negative = inhibition” value is 22%.

Regarding `O=C(Nc1ccc(F)cc1F)c1cccnc1Oc1cccc(C(F)(F)F)c1`, the “activity change, negative = inhibition” value was 5.43% [at 78.8 µM].

`CCN(CC)CCN1C(=O)CN=C(c2ccccc2F)c2cc(Cl)ccc21`: the “activity change, negative = inhibition” value was -0.493%.

In the case of `COc1ccc2[nH]cc(CCN(C(C)C)C(C)C)c2c1`, the “activity change, negative = inhibition” value is 7.2% [at 78.8 µM].

Regarding `CC(C)Br`, the “activity change, negative = inhibition” value is 7.24%.

Take `O=c1c2ccccc2c(=O)c2c1cc(Cl)c1[nH]c3c([nH]c12)c(Cl)cc1c(=O)c2ccccc2c(=O)c13`: the “activity change, negative = inhibition” value was 1.97%.

`CC(C)C(Br)C(=O)NC(N)=O` (stereo unspecified): the “activity change, negative = inhibition” value was -0.473%.

Consider `CCC1(CC)C(=O)N=C(O)NC1=O`, for which the “activity change, negative = inhibition” value is -6.27%.

Regarding `CC(C)N(C(=O)SC/C(Cl)=C/Cl)C(C)C`, the “activity change, negative = inhibition” value is 3.48% [at 78.8 µM].

Test system in the next test: not listed separately
The test is described as follows: qHTS assay to identify small molecule agonists of the vitamin D receptor (VDR) signaling pathway - cell viability counter screen (AID 743224). Also: nearly all actives have a fitted effect of over 50% in size. The conditions noted are these: VDR-bla HEK293T viability, CellTiter-Glo luminescence, 16 h; series mostly up to 62.6 µM; activity change, negative = cytotoxicity: at the top concentration. The procedure, abridged:
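VDR-bla cell line, quantitative HTS format; 16 h compound incubation (37C, 5% CO2); ATP-based CellTiter-Glo luminescence measured in the reporter assay wells.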
Take `COc1cnc(OC)n2nc(NS(=O)(=O)c3c(OCC(F)F)cccc3C(F)(F)F)nc12`: the “activity change, negative = cytotoxicity” value is -1.17%.

As to `CCN(CC)Cc1nccn1-c1ccc([N+](=O)[O-])cc1C(=O)c1ccccc1Cl`, the “activity change, negative = cytotoxicity” value was 11.3%.

As to `O=C(N[C@@H]1N=C(c2ccccc2F)c2cccc3c2N(CC3)C1=O)c1cc2ccccc2[nH]1`, the “activity change, negative = cytotoxicity” value was 0.389%.

On to `[C-]1=CC=CC1.[Cl][Zr+2][Cl].c1cc[cH-]c1`, for which the “activity change, negative = cytotoxicity” value was 11.9% [at 81.1 µM].

As for `Nc1ccc(Cl)cc1C(=O)c1ccccc1F`, the “activity change, negative = cytotoxicity” value was 11.5%.

For `C1=CCC=C1`, the “activity change, negative = cytotoxicity” value is 19.8%.

In the case of `O=S(=O)(O)F`, the “activity change, negative = cytotoxicity” value was 22.4% [at 81.1 µM].

Turning to `O=[N+]([O-])c1ccc(Cl)c(Cl)c1Cl`, the “activity change, negative = cytotoxicity” value was 18.3%.

In the case of `CSC(C)(C)/C=N/O`, the “activity change, negative = cytotoxicity” value is 11.8%.

Turning to `CCNS(=O)(=O)C(F)(F)C(F)(F)C(F)(F)C(F)(F)C(F)(F)C(F)(F)C(F)(F)C(F)(F)F`, the “activity change, negative = cytotoxicity” value was -9.81%.

`CNC(=O)O/N=C(\C)C(C)S(C)(=O)=O` (stereo unspecified): the “activity change, negative = cytotoxicity” value is -1.72% [at 765 µM].

With `CC(Cl)CCl` (stereo unspecified), the “activity change, negative = cytotoxicity” value was 7.3%.

`[O-][Cl+3]([O-])([O-])O`: the “activity change, negative = cytotoxicity” value is 2.27% [at 81.1 µM].

Consider `COC(=O)c1ccccc1S(=O)(=O)NC(=O)Nc1nc(C)nc(OC)n1`, for which the “activity change, negative = cytotoxicity” value was -4.56%.

As to `CC1CN1` (stereo unspecified), the “activity change, negative = cytotoxicity” value is 2.61%.

On to `c1cc[n+]2c(c1)-c1cccc[n+]1CC2`, for which the “activity change, negative = cytotoxicity” value was 0.389%.

On to `ClSC(Cl)(Cl)Cl`, for which the “activity change, negative = cytotoxicity” value was 7.07%.

With `O=C(Nc1ccc(F)cc1F)c1cccnc1Oc1cccc(C(F)(F)F)c1`, the “activity change, negative = cytotoxicity” value is -13.4% [at 81.1 µM].

In the case of `CCN(CC)CCN1C(=O)CN=C(c2ccccc2F)c2cc(Cl)ccc21`, the “activity change, negative = cytotoxicity” value was 0.892%.

For the molecule `ClCBr`, the “activity change, negative = cytotoxicity” value is 19.7% [at 81.1 µM].

For the molecule `CC#C[C@]1(O)CC[C@H]2[C@@H]3C[C@H](C)C4=CC(=O)CC[C@]4(C)[C@H]3CC[C@@]21C`, the “activity change, negative = cytotoxicity” value was -19.2%.

With `COc1ccc2[nH]cc(CCN(C(C)C)C(C)C)c2c1`, the “activity change, negative = cytotoxicity” value was -8.34% [at 81.1 µM].

Turning to `CC(C)Br`, the “activity change, negative = cytotoxicity” value is 1.2%.

As to `O=[N+]([O-])c1ccccc1-c1ccccc1`, the “activity change, negative = cytotoxicity” value was -2.74%.

Take `O=c1c2ccccc2c(=O)c2c1cc(Cl)c1[nH]c3c([nH]c12)c(Cl)cc1c(=O)c2ccccc2c(=O)c13`: the “activity change, negative = cytotoxicity” value is 20.9%.

Take `CC(C)C(Br)C(=O)NC(N)=O` (stereo unspecified): the “activity change, negative = cytotoxicity” value is 16.9%.

`CC[C@]1(O)CC[C@H]2[C@@H]3CCC4=CCCC[C@@H]4[C@H]3CC[C@@]21C`: the “activity change, negative = cytotoxicity” value is 2.76%.

As to `CCC1(CC)C(=O)N=C(O)NC1=O`, the “activity change, negative = cytotoxicity” value is -3.84%.

As to `CC(C)NCC(O)c1ccccc1Cl` (stereo unspecified), the “activity change, negative = cytotoxicity” value was 10.1%.

`CC(C)N(C(=O)SC/C(Cl)=C/Cl)C(C)C`: the “activity change, negative = cytotoxicity” value was 0.39% [at 81.1 µM].
